Laboratory results reported in PubChem BioAssay (NCATS).
Inconclusive results are not listed. Active and inactive are the calls of the source. Calls come from the whole dose curve; as a rule, active = well fitted inhibition curve with a large enough effect; inconclusive = small, poorly fitted or top-dose-only effect; inactive = no such curve, though single readings can be large or run the other way.

Test: NS1 protein of Zika virus - qHTS assay to identify small molecule inhibitors in human HEK 293 cells (AID 1347053);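 note: plate controls were infected untreated cells for no effect and uninfected cells for full effect; nearly all actives have a fitted effect of over 55% in size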
Conditions: HEK293 ZIKV MR766 infection, NS1 TR-FRET, 24 h; series mostly up to 46.1 µM; activity change, negative = inhibition: at the top concentration
Outline: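 HEK 293 cells, seeded 20 h at 37 C, were pretreated with compound 1 h, then infected with ZIKV MR766 (MOI = 0.5) for 24 h. NS1 was read by TR-FRET with two anti-NS1 antibodies, normalized to uninfected and infected wells.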

Row | SMILES | activity change, negative = inhibition
1 | CCOc1ccc(C(=O)OCCN(CC)CC)cc1 | -15.4% (inactive)
2 | CC(O)CCCCn1c(=O)c2c(ncn2C)n(C)c1=O (stereo not drawn) | -17.6% (inactive)
3 | Cc1cccc(C)c1NC(=O)CC12CCCN1CCC2 | 2.91% (inactive)
4 | O=C(c1ccccc1)C(O)c1ccccc1 (stereo not drawn) | -15% (inactive)
5 | NS(=O)(=O)c1ccc(NC(=O)CCC(=O)O)cc1 | -4.01% (inactive)
6 | CC[N+](CC)(CC(=O)Nc1c(C)cccc1C)Cc1ccccc1 | -4.24% (inactive)
7 | C=CCOc1ccccc1OCC(O)CNC(C)C (stereo not drawn) | -3.61% (inactive)
8 | C[N+]1(C)CCCC(OC(=O)C(O)(c2ccccc2)c2ccccc2)C1 (stereo not drawn) | -2.29% (inactive)
9 | CCCCCCCCCCC(CO)CCCCCCCC (stereo not drawn) | 8.28% (inactive)
10 | CC(=O)Nc1ccc(C(=O)O)cc1 | -19.6% (inactive)
11 | COc1ccc(-c2cc(=O)c3c(O)cc(O[C@@H]4O[C@H](CO[C@@H]5O[C@@H](C)[C@H](O)[C@@H](O)[C@H]5O)[C@@H](O)[C@H](O)[C@H]4O)cc3o2)cc1O | 1.07% (inactive)
12 | Cc1c(I)c(=O)n(-c2ccccc2)n1C | -21.4% (inactive)
13 | OC[C@@H](O)[C@@H](O)[C@H](O)[C@H](O)CO | -15.8% (inactive)
14 | CC(C)(C)NCC(O)COc1cccc2c1CCC(=O)N2 (stereo not drawn) | 10.3% (inactive)
15 | CN/C(=C\[N+](=O)[O-])NCCSCc1csc(CN(C)C)n1 | 9.82% (inactive)
16 | CC(=O)NCc1c(I)c(NC(C)=O)c(I)c(C(=O)O)c1I | 4.95% (inactive)
17 | O=C(OOC(=O)c1ccccc1)c1ccccc1 | 6.36% (inactive)
18 | O=C(O)CCCCC1CCSS1 (stereo not drawn) | -0.816% (inactive)
19 | FC(F)(F)C(Cl)Br (stereo not drawn) | 5.24% (inactive)

Row | SMILES | activity change, negative = inhibition
20 | C[C@@H]1O[C@@H](OC[C@H]2O[C@@H](Oc3c(-c4ccc(O)c(O)c4)oc4cc(O)cc(O)c4c3=O)[C@H](O)[C@@H](O)[C@@H]2O)[C@H](O)[C@H](O)[C@H]1O | -6.66% (inactive)
21 | CC(=O)Nc1cccc(O)c1 | -9.01% (inactive)
22 | O=C1C(c2[nH]c3ccccc3c2O)=Nc2ccccc21 | -4.78% (inactive)
23 | NCC1CCC(C(=O)Oc2ccc(CCC(=O)O)cc2)CC1 (stereo not drawn) | -15.4% (inactive)
24 | CCCCCCCCCCCCCCCCCCO | -12.5% (inactive)
25 | CC(C)=CCC[C@@](C)(O)[C@H]1CC=C(C)CC1 | 14.3% (inactive)
26 | COc1ccccc1OC(=O)Oc1ccccc1OC | 7.89% (inactive)
27 | N[C@@H](Cc1ccc(O)cc1)C(=O)O | 1.13% [at 9.2 µM] (inactive)
28 | COC(=O)c1cccnc1 | -2.39% (inactive)
29 | CC(CSC(=O)c1ccccc1)C(=O)N1C[C@@H](Sc2ccccc2)C[C@H]1C(=O)O (stereo partly drawn) | 2.2% [at 20.1 µM] (inactive)
30 | Cc1ccccc1N=Nc1ccc(N=Nc2c(O)ccc3ccccc23)c(C)c1 | 11.6% (inactive)
31 | CN1C(C)(C)CCCC1(C)C | -1.84% (inactive)
32 | CN1CCCN=C1COC(=O)C(O)(c1ccccc1)C1CCCCC1 (stereo not drawn) | -3.18% (inactive)
33 | Cc1ccsc1C(=CCCN1CCC[C@@H](C(=O)O)C1)c1sccc1C | -13.3% (inactive)
34 | CCc1nnc(NS(=O)(=O)c2ccc(N)cc2)s1 | 1.81% (inactive)
35 | O=C(O)[C@@H]1[C@H]2C[C@H]3c4[nH]c5ccccc5c4CCN3C[C@@H]2CC[C@@H]1O | 8.87% (inactive)
36 | CCCCCCCC(=O)OCC(O)CO (stereo not drawn) | 1.53% (inactive)
37 | O=C(O)c1ccc(OCCCOc2ccc(C(=O)O)cc2)cc1 | -0.805% (inactive)
38 | NC(=O)NC1NC(=O)NC1=O (stereo not drawn) | 3.62% (inactive)
